# Results filed as inconclusive are left out. Values without a mark were called inactive. Active and inactive are the calls of the source. Calls follow the shape of the dose curve; as a rule, active = well fitted inhibition curve with a large enough effect; inconclusive = small, poorly fitted or top-dose-only effect, or effect the other way; inactive = flat fitted curve, though single readings scatter.
# Biological target: ATP-dependent 6-phosphofructokinase (Trypanosoma brucei brucei) (UniProt O15648)
# Assay: qHTS Assay to Find Inhibitors of T. brucei phosphofructokinase: hit validation (AID 492961);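 as to activity change, negative = inhibition: luminescence reports ADP formed as PFK phosphorylates fructose-6-phosphate with ATP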
# Conditions: T. brucei PFK, ADP-Glo luminescence; series mostly up to 51.4 µM; activity change, negative = inhibition: at the top concentration
# Outline: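 Inhibition of parasite PFK is measured as reduced ADP formation, quantified via luciferase after ATP depletion. Assay used 0.1 mM ATP, 0.5 mM F6P, 1.25 nM enzyme, 45 min incubation.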
# % is scaled to controls: 0 for no effect and ±100 for the full control effect; potency is read from the fitted curve at half-maximal effect.
# ATP-dependent 6-phosphofructokinase (Trypanosoma brucei brucei), sequence (O15648 whole entry, looked up): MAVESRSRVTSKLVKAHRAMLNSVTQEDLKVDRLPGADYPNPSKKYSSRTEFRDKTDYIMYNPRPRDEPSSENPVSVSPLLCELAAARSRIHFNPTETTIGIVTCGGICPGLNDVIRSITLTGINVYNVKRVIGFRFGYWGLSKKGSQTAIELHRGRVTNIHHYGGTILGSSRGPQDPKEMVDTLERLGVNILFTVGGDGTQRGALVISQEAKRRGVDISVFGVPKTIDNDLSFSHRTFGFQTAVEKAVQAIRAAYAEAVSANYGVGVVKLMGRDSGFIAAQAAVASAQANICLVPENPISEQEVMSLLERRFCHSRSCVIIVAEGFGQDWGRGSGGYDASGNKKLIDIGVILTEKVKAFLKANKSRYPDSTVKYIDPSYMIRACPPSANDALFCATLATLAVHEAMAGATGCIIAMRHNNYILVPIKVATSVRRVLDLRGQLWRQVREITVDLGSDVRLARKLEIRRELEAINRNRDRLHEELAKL
Compound,"activity change, negative = inhibition",Potency
CCOP(=O)(OCC)O/C(=C/Cl)c1ccc(Cl)cc1Cl,-8.65%,
CN1[C@@H]2CC[C@H]1CC(OC1c3ccccc3CCc3ccccc31)C2 (stereo partly drawn),-11% [at 24.3 µM],
CCCC(C)C1(CC)C(=O)NC(=O)NC1=O (stereo not drawn),9.7%,
OC(c1ccccc1)(c1ccccc1)C1CN2CCC1CC2 (stereo not drawn),0%,
CCCCCCCCCC(=O)O[C@H]1CC[C@H]2[C@@H]3CCC4=CC(=O)CC[C@]4(C)[C@H]3CC[C@]12C,9.44%,
Clc1ccc(C2(Cn3cncn3)OCCO2)c(Cl)c1,-4.84%,
CC1CCC(C(C)C)C(OC(=O)c2ccccc2N)C1 (stereo not drawn),-0.4%,
C=CCC1(C(C)CCC)C(=O)N=C(S)NC1=O (stereo not drawn),-4.37%,
O=[N+]([O-])C(Br)(CO)CO,,8.91 µM (active)
CC(Cc1ccccc1)NC=O (stereo not drawn),-0.866%,
FC(F)OC(F)(F)C(F)Cl (stereo not drawn),5.78%,
CNC(=O)OCC[N+](C)(C)C,9.7%,
CCCCCl,5.98%,
N#CC(C#N)=Cc1cc(O)c(O)c(O)c1,-6.78%,
C[C@]12CCC(=O)C[C@@H]1CC[C@@H]1[C@@H]2CC[C@]2(C)[C@@H](O)CC[C@@H]12,6.69%,
COCC(C)N(C(=O)CCl)c1c(C)csc1C (stereo not drawn),4.07%,
CCCC(=O)OC(C(Cl)(Cl)Cl)P(=O)(OC)OC (stereo not drawn),1.58%,
O=[N+]([O-])c1cc(I)c(O)c(I)c1,-24.3%,
O=C/C=C/c1ccccc1,-4.33%,
CCC(C)(S(=O)(=O)CC)S(=O)(=O)CC,-3.64%,
O=P(O)(O)C(Cl)(Cl)P(=O)(O)O,-9.53%,
Cn1sc(Cl)cc1=O,11.5%,
F/C(COc1ccc2c(c1)[nH]c1ccccc12)=C1/CN2CCC1CC2,0%,

# From PubChem BioAssay (NCATS)
